Reference: PubChem BioAssay (NCATS)
Inconclusive results are not listed. A call without a number means that no potency is given here. Calls of active or inactive are those of the source. Calls come from the whole dose curve.

experiment: qHTS assay for small molecule disruptors of the mitochondrial membrane potential - 1 hr assay (AID 651754); details: series mostly up to 92.2 µM; note: nearly all actives have a fitted effect of over 35% in size
Excerpt: National Center for Advancing Translational Sciences [NCATS]
NIH Chemical Genomics Center [NCGC]
National Institutes of Environmental Health Sciences [NIEHS]
National Toxicology Program [NTP]
Mitochondrial membrane potential (MMP), one of the parameters for mitochondrial function, is generated by mitochondrial electron transport chain that creates an electrochemical gradient by a series of redox reactions. This gradient drives the synthesis of ATP, a crucial molecule for various cellular processes. Measuring MMP in living cells is commonly used to assess the effect of chemicals on mitochondrial function. […] The dye accumulates in the mitochondria of healthy cells as aggregates, with red fluorescence. The mitochondrial potential collapses and the dye can no longer accumulate in the mitochondria and remains in the cytoplasm in monomers, with green fluorescence.
2,000 HepG2 cells in 5 uL/well were dispensed into black, clear-bottom 1536-well plates using a Multidrop Combi (Thermo Scientific) dispenser. The assay plates were incubated overnight at 37C to allow cells to attach to the wells, followed by the transfer of 23 nL compound or DMSO vehicle by a pin tool (Kalypsys). The plates were incubated for 1 hr at 37C and 5% CO2, followed by the addition of 5 uL of 2X Mito-MPS dye (BD Biosciences) into each well using Flying Reagent Dispenser (Aurora Discovery) and then following 30 min incubation at 37C. Fluorescence intensity (490nm excitation and 535nm emission for monomers; and 540nm excitation and 590nm emissions for aggregates) was measured using an Envision plate reader.
Potency is the fitted concentration of half-maximal effect.

Row | SMILES | Potency
1 | CC(C)(C)OOC(=O)c1ccccc1 | inactive
2 | Oc1cc(Cl)c(Cl)c(Cl)c1 | 33.5 µM (active)
3 | CCCCOC(=O)c1ccccc1N | inactive
4 | O=C(O)CBr | inactive
5 | OC[P+](CO)(CO)CO | inactive
6 | CC(C)Br | inactive
7 | N#CC(Cl)(Cl)Cl | inactive
8 | Brc1cccc(-c2ccccc2)c1 | inactive
9 | CC1CC(=O)O1 (stereo not given) | inactive
10 | O=P(OCCCl)(OCCCl)OCCCl | inactive
11 | ClCCCCl | inactive
12 | CCCCCc1cc(O)cc(O)c1 | 37.6 µM (active)
13 | ClC(Br)Br | inactive
14 | Cl/C=C/CCl | inactive
15 | COC(=O)Nc1cccc(OC(=O)Nc2cccc(C)c2)c1 | 42.2 µM (active)
16 | N#CCc1ccccc1 | inactive
17 | C[N+](=O)[O-] | inactive
18 | CCCBr | inactive
19 | OCC(Cl)CCl (stereo not given) | inactive
20 | O=[N+]([O-])c1ccccc1-c1ccccc1 | inactive

Row | SMILES | Potency
21 | Clc1ccc(Cl)c(Cl)c1 | inactive
22 | Nc1ccc(-c2ccc(N)c(Cl)c2)cc1Cl | 42.2 µM (active)
23 | ClC(Cl)Br | inactive
24 | CC(C)(OOC(C)(C)c1ccccc1)c1ccccc1 | inactive
25 | COc1c(C(C)(C)C)cc([N+](=O)[O-])c(C)c1[N+](=O)[O-] | inactive
26 | C=CCCC#N | inactive
27 | CC(Cl)CCl (stereo not given) | inactive
28 | [N-]=[N+]=[N-] | inactive
29 | Cc1cccc(N)c1C | inactive
30 | CN(C)N=O | inactive
31 | CCCCCOC(=O)c1ccccc1C(=O)OCCCCC | inactive
32 | CC(C)CON=O | inactive
33 | ClCCOCCCl | inactive
34 | c1ccc(NNc2ccccc2)cc1 | inactive
35 | O=C(O)C(Cl)(Cl)Br | inactive
36 | BrCC(Br)(Br)Br | inactive
37 | CN(C)C(=O)Cl | inactive
38 | c1ccc2c(c1)CCNC2 | inactive
39 | CN1CSC(=S)N(C)C1 | inactive
40 | NNC(N)=S | inactive
